# Only some compounds are listed: those with a hit (about 1.2% of all), similar ones and a draw of the others.
# PolyA inhibitor: yeast polyadenylation inhibition; S. cerevisiae SKY197-pL101 polyadenylation reporter, beta-gal luminescence; efflux-impaired pdr1/pdr3 knockout yeast; score 100 = 6 SD above DMSO; activity score, % at 12 µM; hit rate 0.02% among 300,000; AID 1875;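 active means lowest replicate activity score at least 50, where 100 means six control SD above control mean; inconclusive means lowest score under 50 but half or more replicates reach 50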;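 further: yeast exposed to compound for 9 h at 30 °C; higher score means more reporter readthrough which indicates perturbed polyadenylation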
# NALP1 inh: NALP1 inhibition | S. cerevisiae NALP1/ASC/caspase-1 growth, X-gal OD620, 72 h | inhibition, % at 10 µM | hit rate 0.61% among 280,000 | AID 2071; in the data active means inhibition mostly above about 24%, no sharp cut-off; inactive means mostly below about 32%
# APOBEC3G inh: inhibitors of human APOBEC3G DNA deaminase | recombinant A3G, ssDNA deamination FAM/TAMRA fluorescence | hit rate 0.28% among 330,000 | Q9HC16 | inhibition, % at 20 µM;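 active means inhibition of at least 40% at 20 µM, with no more than 30% in the related APOBEC3A deaminase screen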
# APOBEC3A inh: human APOBEC3A DNA deaminase inhibition. recombinant A3A, FAM/TAMRA ssDNA deamination fluorescence. inhibition, % at 20 µM. hit rate 0.41% among 330,000. AID 493011;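 active means at least 40% inhibition at 20 µM here, with at most 30% in a related deaminase screen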
# Target sequence (P31941 whole entry, looked up): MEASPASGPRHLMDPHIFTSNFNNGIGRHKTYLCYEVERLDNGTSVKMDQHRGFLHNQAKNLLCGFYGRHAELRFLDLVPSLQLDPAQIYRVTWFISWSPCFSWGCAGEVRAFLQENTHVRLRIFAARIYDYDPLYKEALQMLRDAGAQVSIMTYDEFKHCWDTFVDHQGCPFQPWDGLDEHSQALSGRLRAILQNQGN
# Hits are given with their value; 0 = inactive; ? = inconclusive; - = no result shown.
SMILES,PolyA inhibitor,NALP1 inh,APOBEC3G inh,APOBEC3A inh
Cc1cc(O)c(-c2cc(O)c(C)cc2O)cc1O,0,0,86,0
CC(NC(=O)c1ccco1)C1CCCO1 (stereo not given),0,44,0,0
CCCCCCCCCOC(=O)C(CC(=O)O)N1CCOCC1 (stereo not given),0,45,0,0
Cc1ccc(SCC(=O)Nc2ccc(N3CCOCC3)cc2)cc1C,-,-,0,0
COc1ccc(/C=N/n2c(-c3ccccc3)n[nH]c2=S)cc1,0,0,0,0
Cc1noc(/C=C/c2ccccn2)c1[N+](=O)[O-],0,41,0,0
CCc1cc(=O)oc2c3c(cc(OCC(=O)N[C@H](C(=O)O)[C@H](C)CC)c12)OC(C)(C)CC3,0,0,0,0
CN(C)CCN(C(=O)c1cccc2ccccc12)c1nc2cc3c(cc2s1)OCO3,0,0,0,0
CSc1ccccc1NC(=O)CN1C(=O)C2CC=CCC2C1=O (stereo not given),-,-,0,0
CCOC(=O)CN1C(=O)S/C(=C\c2ccc(-c3cccc(C(=O)O)c3C)o2)C1=O,0,-,0,0
CCc1nc2ccccc2[nH]c1=O,0,0,0,0
COc1cccc(C(C[N+](=O)[O-])c2c(C)[nH]n(-c3ccccc3)c2=O)c1 (stereo not given),0,85,0,0
c1ccc(N2CCN(c3ncccn3)CC2)cc1,0,26,0,0
CC(=O)O/N=C/c1c(N2CCOCC2)n(C)c2ccccc12,0,29,0,0
O=C(O)Cn1cc(CN2CCOCC2)c2ccccc21,?,0,0,0
Cc1cc(C)c(NC(=O)c2ccccc2CCc2ccccc2)c(C)c1,0,0,0,0
CCCc1nnc(NC(=O)CS(=O)(=O)c2ccccc2)s1,0,0,0,0
Cc1cccc(/N=C/c2c(O)c3ccccc3oc2=O)n1,0,27,0,0
Cn1cc(CN2CCN(c3ccccc3)CC2)c2ccccc21,0,26,0,0
CSC(=S)N/N=C(\C)c1ccc(Br)cc1,0,0,0,0
CCNc1nnc(SCC(=O)c2c(N)n(C3CC3)c(=O)[nH]c2=O)s1,-,-,0,0
Cc1ccccc1C(=O)NCCNC(=O)c1ccco1,0,0,0,0
Cn1c(-c2ccccc2)c(/C=N/NC(=O)c2ccc(O)cc2)c2ccccc21,0,0,0,0
Cc1ccc(C(=O)ONc2ccc(N=NC(=O)c3ccccc3O)cc2)cc1,0,42,0,0
Cc1onc(-c2ccccc2Cl)c1C(=O)N1C=CC(C(F)(F)F)=NCC1,0,58,0,0
SMILES,PolyA inhibitor,NALP1 inh,APOBEC3G inh,APOBEC3A inh
CCN(CC)CCN1C(=O)/C(=C\c2ccc(Cl)c([N+](=O)[O-])c2)SC1=Nc1ccc(OC)cc1,0,44,0,0
CC(C)C(=O)N[C@@H]1c2ccccc2CC[C@H]1OCc1ccccc1,-,-,0,0
OC(CNCCC(c1ccccc1)c1ccccc1)COc1ccccc1 (stereo not given),0,33,0,0
CC(OC(=O)C1=COCCO1)C(=O)Nc1ccc(Oc2ccccc2)cc1 (stereo not given),0,36,0,0
CCOC(=O)C1C(c2ccc3c(c2)OCO3)NC(=O)NC1(O)C(F)(F)F (stereo not given),0,0,0,0
Fc1ccccc1-c1nc2ccccc2[nH]1,0,0,0,0
Cc1ccc(S(=O)(=O)CC(CN2CCCCC2)N2CCCCC2)cc1 (stereo not given),0,0,-,-
COc1cccc(-c2cc(C(=O)N3C(C)CCCC3C)no2)c1 (stereo not given),0,43,0,0
COC(=O)c1ccc(N=Cc2c(C(F)(F)F)[nH][nH]c2=O)cc1,0,27,0,0
COc1ccc(N=C2S/C(=C\c3ccc(Cl)c([N+](=O)[O-])c3)C(=O)N2CCN(C)C)cc1,0,0,0,0
O=C(CCc1nc(-c2ccccc2F)no1)Nc1ccc(Oc2ccccc2)cc1,0,41,0,0
Cc1cc(C)cc(OCC(=O)OCC(=O)NC2CCCCCC2)c1,-,-,0,0
CCN1C(=O)/C(=C/C=C2\N(CC)c3cc(S(=O)(=O)N(C)C)ccc3N2c2ccccc2)SC1=S,?,0,0,0
CCCCN(C(=O)c1cccs1)C1CCS(=O)(=O)C1 (stereo not given),0,-,0,0
Cc1cccc(C)c1C(OCCN(C)C)C1CCCCC1 (stereo not given),0,51,0,0
CCC(C)(C)NC(=O)C1CCCN(S(=O)(=O)c2ccc3c(c2)CC(C)N3C(=O)C2CC2)C1 (stereo not given),0,0,0,0
O=S(=O)(c1ccccc1Br)N1CCN(c2ncccn2)CC1,0,36,0,0
CCc1nnc(NS(=O)(=O)c2ccc(NC(=O)c3cc(Cl)ccc3Cl)cc2)s1,0,39,0,0
Cc1oc(-c2ccccc2F)nc1CS(=O)(=O)CC(=O)NCCN1CCCC1,0,29,0,0
CCCc1nnc(NC(=O)CC(=O)Nc2ccccc2C(=O)O)s1,0,40,0,0
CCn1c(SCC(=O)OC)nc2sc3c(c2c1=O)CCC3,0,0,0,0

# Source: PubChem BioAssay (several laboratories)
